# Measurements published in PubChem BioAssay AID1974 (The Scripps Research Institute Molecular Screening Center, 2009).
# Out of some 300,000 compounds screened, about 3,200 (1.1%) were called active. Only a selection was taken, and actives are over-represented in it overall. A number with no mark means an inactive call.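 The calls were made as follows: active = inhibition above the campaign mean inhibition plus 3 SD (cut at about 35% in these data); inactive = the rest.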
# Target: Glutathione S-transferase omega-1 (Homo sapiens) (UniProt P78417)
# Experiment: human GSTO1 enzyme inhibition – biochemical, fluorescence polarization, counter-screen for RBBP9 inhibitor project, primary screen (AID 1974);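 also: 0% = GSTO1-1 with DMSO and 100% = wells lacking GSTO1-1 enzyme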
# Conditions: recombinant GSTO1, activity-based probe fluorescence polarization; at 5.96 µM; stronger effect = higher value
# Chain of Glutathione S-transferase omega-1 (Homo sapiens) (P78417 whole entry, looked up): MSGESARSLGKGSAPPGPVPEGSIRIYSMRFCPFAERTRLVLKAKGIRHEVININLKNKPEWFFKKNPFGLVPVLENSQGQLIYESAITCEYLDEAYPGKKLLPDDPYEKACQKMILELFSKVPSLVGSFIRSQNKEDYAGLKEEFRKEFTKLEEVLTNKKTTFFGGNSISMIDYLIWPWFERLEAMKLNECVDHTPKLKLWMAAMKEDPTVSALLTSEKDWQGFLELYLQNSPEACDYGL
row,Structure (SMILES),inhibition
1,CCN(CC)CCOC(=O)c1cc2cc(COC)ccc2o1,0.13%
2,CC(=O)Nc1ccccc1C(=O)OCC(=O)c1cccc2ccccc12,-2.14%
3,N#CC1=C(N)Oc2c(c(=O)oc3ccccc23)C1c1ccccc1OC(=O)c1cccs1 (stereo not given),-8.89%
4,Cc1ccc(-n2c(-c3ccc([N+](=O)[O-])cc3)nc3ccccc3c2=O)cc1,5.91%
5,CCOC(=O)c1c(N)n(Cc2ccccc2)c2nc3ccccc3nc12,77.2% (active)
6,CCNc1nc2[nH]c(=O)c3c(c2s1)OC(N)=C(C#N)C3c1cccs1 (stereo not given),40.5% (active)
7,O=C1NC(=O)N(c2ccccc2)C(=O)/C1=C/c1ccc([N+](=O)[O-])s1,38.7% (active)
8,O=C(O)COc1ccccc1/C=C1\C(=O)NC(=O)N(CCC2=CCCCC2)C1=O,41.1% (active)
9,Cc1ccc(N2C(=O)NC(=O)C(CCc3ccncc3)(Cc3cccc(Cl)c3Cl)C2=O)cc1 (stereo not given),-2.83%
10,CCCCCCN=C(CC)c1c(O)n(CCCC)c(=O)[nH]c1=O,-0.65%
11,COc1cc(Cn2c(N)c(C(=O)NCc3ccco3)c3nc4ccccc4nc32)cc(OC)c1OC,-1.75%
12,COc1cccc(N2C(=O)NC(=O)/C(=C\c3cn(C)c4ccccc34)C2=O)c1,-0.1%
13,O=C1NC(=O)N(Cc2ccco2)C(=O)/C1=C\c1cccn1CCOc1ccccc1,18.6%
14,CCOC(=O)c1c(N)n(CCN2CCOCC2)c2nc3ccccc3nc12,-0.71%
15,O=c1c2ccccc2nc(/C=C/c2ccco2)n1-c1ccccc1O,-8.4%
16,Cc1cccc(N2C(=O)NC(=O)/C(=C\c3cnn(-c4ccccc4)c3)C2=O)c1,-2.05%
17,COc1cc2nc(N3CCN(C(=O)[C@@H]4CCCO4)CC3)nc(N)c2cc1OC,3.62%
18,CCN1c2nc3c(C)cccn3c(=O)c2CC2(C(=O)N(C)C(=O)N(C)C2=O)C1C (stereo not given),-4.29%
19,Cc1cc(C)cc(NC(=S)NC2CC3CCCC(C2)N3Cc2cccs2)c1 (stereo not given),0.82%
20,O=C1NC(=O)N(CCc2ccc(F)cc2)C(=O)/C1=C/C=C/c1ccccc1,-7.53%
